Shown are actives, neighbours in structure and some others; about 4.1% of the full set was active somewhere.
DAX1 inh-1: inhibitors of human orphan nuclear receptor DAX1 (NR0B1); P51843; HEK293 Gal4-DAX1 luciferase reporter, luminescence; inhibition, % at 6.75 µM; 340,000 compounds, 0.99% hits; AID 504766;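 active = inhibition above the mean over all tested compounds plus 3 SD, cut at about 4.2% in these data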;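 also: 0% = DAX1-transfected cells with DMSO and 100% = empty-vector control cells with DMSO; inhibition shows as a rise in luminescence from relieved DAX1 repression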
Target sequence (P51843 207-470 limits assumed): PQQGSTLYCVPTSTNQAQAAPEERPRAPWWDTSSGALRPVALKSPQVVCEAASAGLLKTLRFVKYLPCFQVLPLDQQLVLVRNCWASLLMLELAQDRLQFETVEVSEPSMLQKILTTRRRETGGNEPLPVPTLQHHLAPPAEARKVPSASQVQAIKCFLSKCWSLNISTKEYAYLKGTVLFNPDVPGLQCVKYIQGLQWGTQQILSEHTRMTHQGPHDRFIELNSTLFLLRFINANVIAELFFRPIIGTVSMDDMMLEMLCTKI
hgDAF12 agonist: hgDAF-12 agonism, primary luciferase screen. 370,000 compounds, 1.8% hits. HEK293 GAL4-hgDAF12 UAS-luciferase reporter, agonist luminescence; normalized to butyrate control. activation, % at 6.8 µM;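 active = activation above a cutoff set at the mean of all screened compounds plus 3 SD, cut at about 10% in these data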;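 also: 0% = DMSO wells and 100% = sodium butyrate wells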
ssDAF-12 act: activates DAF-12 receptor from parasite S. stercoralis; HEK293 ssDAF-12/GRIP1 lit1-tk-luc reporter, luminescence; % of 3 µM dafachronic acid response; activation, % at 6.8 µM; 370,000 compounds, 1% hits; AID 652126;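 active = activation above the mean over all tested compounds plus 3 SD, cut at about 0.9% in these data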;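 also: 0% = DMSO-only wells and 100% = 3 µM delta7-dafachronic acid wells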
hcDAF12 agonist: activates DAF-12 receptor from parasite H. contortus; 370,000 compounds, 1.4% hits; HEK293 hcDAF-12 lit1-tk-luc reporter, luminescence; 0% DMSO, 100% Δ7-dafachronic acid; activation, % at 6.8 µM;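 active = activation above the mean of all tested compounds plus 3 SD, cut at about 5.5% in these data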;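 also: 100% = response to 3 µM Δ7-dafachronic acid high control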
DAX1 inh-2: DAX1 (NR0B1) inhibition, primary screen; HEK293T StAR-luciferase reporter, SF-1/DAX-1 repression relief; inhibition, % at 6.8 µM; 370,000 compounds, 1.1% hits;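 active = inhibition above the mean over all tested compounds plus 3 SD, cut at about 3.6% in these data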;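 also: 0% = DAX-1 cells with DMSO and 100% = cells lacking DAX-1 with DMSO; higher inhibition means more luminescence from relief of DAX-1 repression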
Active calls of the source: *; / = no result given.

SMILES | DAX1 inh-1 | hgDAF12 agonist | ssDAF-12 act | hcDAF12 agonist | DAX1 inh-2
O=[N+]([O-])c1cc(Cl)cc(/C=N/NC(=S)Nc2ccc(S(=O)(=O)N3CCOCC3)cc2)c1O | 0 | 6 | -2 | -1 | 0
O=C(NC(=S)Nc1cccc(NC(=S)NC(=O)c2ccccc2)c1)c1ccccc1 | -2 | 4 | 0 | 5 | -1
COc1cc(OC)cc(C(=O)Nc2ccc([N+](=O)[O-])cn2)c1 | -1 | 0 | -1 | -2 | 0
COc1cc2c(c(OC)c1OC)C1(CCCCC1)CC2NS(=O)(=O)C(C)C (stereo unspecified) | / | 1 | -1 | -2 | 0
COC(=O)C1=C(C)N(Cc2cccc(C(F)(F)F)c2)C(=NCc2ccc3c(c2)OCO3)NC1c1cccc(F)c1 (stereo unspecified) | / | -1 | -1 | 1 | -2
N=c1oc2cc(O)ccc2cc1C(=O)Nc1ccc(F)cc1 | 2 | 10 | -1 | 4 | 1
N#Cc1ccc(C(=O)Nc2cccc3ncccc23)c(F)c1 | -2 | 1 | -2 | -1 | -1
CCOc1ccc(NC(=O)CSc2nccn2Cc2ccco2)cc1 | 1 | 6 | -1 | 2 | -2
COc1cccc(-n2c(O)c(C=NCc3ccccn3)c3ccccc3c2=O)c1 | -3 | -2 | -1 | -2 | 0
COC(=O)CN1C(=O)C(O)(CC(=O)c2ccc(C)cc2)c2cc(Br)ccc21 (stereo unspecified) | 4.5* | 5 | -1 | -1 | -1
CCOc1ccccc1N1C(=O)CC(Sc2n[nH]c(-c3ccccc3)n2)C1=O (stereo unspecified) | 4.8* | -1 | -1 | 1 | 0
Cc1cc(NCCCN2CCOCC2)n2ncc(-c3ccccc3)c2n1 | 2 | 11* | 1.3* | 6.0* | 3
CCOC(=O)N1CCN(c2c(NCCN3CCCCC3CC)c(=O)c2=O)CC1 (stereo unspecified) | 0 | -2 | -1 | -1 | 4.2*
Cc1occc1-c1nnc(SCC(=O)Nc2ccccn2)o1 | 1 | 6 | -1 | 2 | 3.7*
ClC1(Cl)CC1CSc1nc2ccccc2[nH]1 (stereo unspecified) | 0 | 12* | -1 | -1 | 3
CCOC(OCC)c1cc2ccccc2cn1 | 0 | 3 | 2.2* | 2 | 0
COc1ccc(CNS(=O)(=O)c2cc3c(cc2Br)CC(C)N3C(C)=O)cc1 (stereo unspecified) | / | -2 | -1 | -1 | -1
Cc1ccc(NC(=O)c2cc(-c3cc(Cl)ccc3O)n[nH]2)cc1C | 2 | 0 | -1 | 0 | 0
O=C(NC1CCCCC1)C(c1ccncc1)N(C(=O)c1csnn1)c1ccccc1F (stereo unspecified) | -1 | 0 | -1 | -2 | 0
Cc1ccc(S(=O)(=O)N2CCC(C(=O)OCC(=O)N3CCC(C)CC3)CC2)cc1C | 1 | 0 | -2 | -1 | 0
CCOc1ccc2nc(NC(=O)c3ccoc3C)sc2c1 | -3 | 11* | 0 | 6.2* | 2
Cc1ccc(C(=O)N=c2sccn2C)cc1S(=O)(=O)N1CCOCC1 | 0 | 6 | 0 | 1 | 3.7*
CC(C)Oc1cc(F)ccc1-c1cc(C(=O)NCCCn2ccnc2)[nH]n1 | / | -5 | 0 | -1 | 1
CC1=NN(c2nc(-c3ccccc3)cs2)C(=O)C1N=Nc1ccccc1 (stereo unspecified) | -1 | -2 | -2 | 2 | -1
CC(=O)Oc1ccc(C(=O)[C@H]2[C@H]3C(=O)N(c4ccc(C)cc4C)C(=O)[C@H]3[C@@H]3C=CC=NN32)cc1 | 4.2* | 1 | -1 | -1 | 0
SMILES | DAX1 inh-1 | hgDAF12 agonist | ssDAF-12 act | hcDAF12 agonist | DAX1 inh-2
CC(=O)Oc1ccc(-c2csc(Nc3cccc(C)n3)n2)cc1 | 5.5* | 9 | 2.4* | 4 | 2
c1ccc(C2CSc3ccccc3N2)cc1 (stereo unspecified) | 3 | 6 | 0 | 5.6* | 1
Cc1noc(C)c1COc1ccc(CC(=O)NC2CCCCCC2)cc1 | 4.7* | -3 | -1 | -1 | -1
Cc1cc(NC(=O)C(=O)NCc2cccc(Cl)c2)no1 | 5.5* | 2 | -1 | -2 | 0
Cc1ccc(/C=C2/C(=O)c3ccc(C(=O)O)cc3C2=O)o1 | 3 | -1 | -1 | 2 | 0
Nc1ccccc1C(=O)N/N=C1/C2CN3CCN(C2)CC1(Cc1ccccc1)C3 | 4.5* | 8 | 0 | 2 | 2
COc1ccccc1N1CCN(N=Cc2ccccc2Br)CC1 | / | 0 | -1 | 0 | -1
Cc1nn(-c2ccccc2)c(Cl)c1/C=N/NC(=O)c1cccc(S(=O)(=O)N2CCCC2)c1 | -1 | 1 | -1 | 2 | 1
CCOc1ccc(S(=O)(=O)NC2=NCCCCC2)cc1 | -1 | 0 | -1 | -1 | 1
N/C(=N\OC(=O)Cc1ccc(-c2ccccc2)cc1)c1ccccn1 | 0 | -1 | -1 | -1 | -1
O=C(NCC(=O)N1CCCCCC1)c1ccc(Cl)cc1 | 1 | 5 | -1 | 0 | 1
COc1cccc(NC(=O)c2ccccc2-c2ccccc2C(=O)O)c1 | 0 | 0 | -1 | 6.0* | 1
O=C(c1ccc(Cl)cc1)c1cnc(-c2ccccc2)s1 | 1 | 0 | -1 | 0 | 0
C[C@@H]1CN([C@H](C)CO)C(=O)CCCn2nncc2CO[C@H]1CN(C)C(=O)Nc1ccc2c(c1)OCCO2 | / | 7 | 1.5* | 5 | 0
Cc1cc(O)ccc1Nc1cc(-c2cccc(N)c2)ncn1 | / | 1 | -1 | 0 | -1
O=C(Cn1cc2c(n1)CCCC2)N1CCc2ccccc21 | 4.5* | -4 | 1 | 1 | 0
Cc1ccc(NC(=O)CCC(=O)c2ccc(Cl)s2)nc1 | -1 | 5 | -1 | -1 | -1
CCCCCCn1cc(CN2CC=CS2(=O)=O)nn1 | / | 5 | -2 | -1 | 0
COc1cc(NC(=O)CSc2nc(C)c(C)c(C)n2)cc(OC)c1 | -2 | 1 | -1 | -3 | 0
CC(NC(=O)CN1C(=O)NC2(CCCCCC2)C1=O)c1ccccc1Cl (stereo unspecified) | 1 | -1 | 1.1* | -1 | 1
O=C(Nc1ccc(S(=O)(=O)N2CCCC2)cc1)c1cc(=O)c2ccccc2o1 | 4.3* | 2 | -1 | 0 | 1
CCN(CC)C(=S)Nc1c(C)n(C)n(-c2ccccc2)c1=O | 4.5* | -4 | -2 | 0 | 0
CCC(C)C(NC(N)=O)C(=O)Nc1ccc(C(=O)OC)cc1 (stereo unspecified) | 4.4* | 4 | -1 | -1 | 1
O=C1NCCNC1(c1c[nH]c2ccccc12)C(F)(F)F (stereo unspecified) | 1 | 3 | 1.4* | 5 | 0
O=c1c2cc(Cl)ccc2[nH]c(=S)n1Cc1ccco1 | 0 | -2 | -1 | 0 | 0
O=C(Nc1ccc(CN2CCOCC2)cc1)c1ccccc1F | 0 | 12* | 0 | 2 | 3
CSc1ccccc1C(=O)NC1CCSc2ccccc21 (stereo unspecified) | -2 | 2 | 1 | 5.7* | 0
CN(CCOc1ccc(Cl)cc1)CC(O)c1ccccc1 (stereo unspecified) | 4.3* | 1 | -1 | 0 | 0
